Potency and affinity values are given separately. Inconclusive results are not listed. Calls of active or inactive are those of the source.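 The calls were made as follows: active = a valid curve of falling signal whose half-effect concentration is at most ten times the top tested dose; inconclusive = flat curve at 30 to 70% inhibition, or poor fit; inactive = signal rise, flat within 30%, or potency beyond limit.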
Each molecule was assayed against Scavenger receptor class B member 1 (Mus musculus) (UniProt Q61009) (assay: inhibitors of SR-BI mediated HDL lipid uptake, dose response, ldlA[mSR-BI] cells, fluorescence, cherry pick (AID 493194;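 also: CHO cells lacking LDL receptor and overexpressing mouse SR-BI; cellular uptake of fluorescently labeled HDL measured as cell fluorescence; 0% = median of neutral control wells and -100% = median of positive control wells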)). Conditions: CHO ldlA[mSR-BI] DiI-HDL uptake fluorescence, 3 h; series mostly up to 35 µM; activity change, negative = inhibition: at the top concentration.
Scavenger receptor class B member 1 (Mus musculus), sequence (Q61009 whole entry, looked up): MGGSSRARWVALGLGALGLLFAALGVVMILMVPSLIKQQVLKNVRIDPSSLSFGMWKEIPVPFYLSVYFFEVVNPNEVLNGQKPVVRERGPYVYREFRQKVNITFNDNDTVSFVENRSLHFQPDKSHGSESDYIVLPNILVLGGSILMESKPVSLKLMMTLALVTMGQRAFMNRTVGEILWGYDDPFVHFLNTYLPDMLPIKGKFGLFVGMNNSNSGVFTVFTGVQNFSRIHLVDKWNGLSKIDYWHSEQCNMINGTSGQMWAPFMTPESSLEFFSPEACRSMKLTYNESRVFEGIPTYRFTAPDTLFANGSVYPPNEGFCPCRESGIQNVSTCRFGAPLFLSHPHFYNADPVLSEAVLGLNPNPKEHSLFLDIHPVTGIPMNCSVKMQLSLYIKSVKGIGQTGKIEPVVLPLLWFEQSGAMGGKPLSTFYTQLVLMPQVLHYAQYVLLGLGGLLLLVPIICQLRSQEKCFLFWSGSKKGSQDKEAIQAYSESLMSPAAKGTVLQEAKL

Activity change, negative = inhibition, inactive:
COc1ccc(NC(=O)Nc2nnc(-c3ccccc3SCc3ccccc3)s2)cc1 56.2%, CNc1nc(-c2ccc3c(c2)CCN3C(=O)c2ccccc2F)c(C)s1 -4.41%, O=C(CCCC(=O)N(CC(=O)NC1CCCC1)C1CCCC1)Nc1ccccn1 6.62%, Cc1cc2oc(=O)cc(CN3CCN(C/C=C/c4ccccc4)CC3)c2cc1O 24.4%, CCOc1ccc(CCNC(=O)Cn2ncn3nc(-c4ccc(OC)cc4)cc3c2=O)cc1 -20%, CCC(C)NC(=O)Cn1cc(S(=O)(=O)N2CCN(c3ccccc3F)CC2)c2ccccc2c1=O (configuration not stated) 42.3%, O=C(NC1CC2CCCC(C1)N2C(=O)N1CCCCC1)C1CCCCC1 (configuration not stated) 17.6%, CCOC(=O)Nc1nc(-c2ccccc2)c(C(=O)c2ccccc2)s1 -13.9%, COc1ccc(-c2nc(-c3ccc(O)cc3O)cs2)cc1OC -21.4%, N#Cc1ccc(Nc2nc(-c3ccc(O)cc3O)cs2)cc1C(F)(F)F 5.41%, COc1ccc(OC)c2[nH]c(C(=O)N3CCC(C(=O)O)CC3)cc12 -3.01%, CC(=O)Nc1ccc(S(=O)(=O)N2CCC(C(=O)NCCC(=O)NCc3ccccc3)CC2)cc1 49%, COc1ccc(N2CCN(C(=O)Cc3csc(NC(=O)Nc4ccccc4OC)n3)CC2)cc1 -3.2%, COC(=O)c1[nH]c2c(c1C)C(=O)CC(c1cccs1)C2 (configuration not stated) -2.17%, NC(=O)c1cc(-c2ccccc2)sc1NC(=O)CN1CCCCC1 24.3%, C/C=C/COC(=O)c1[nH]c2c(c1C)C(=O)CC(c1ccco1)C2 (configuration not stated) -25.1%, Cc1ccc(C(C(=O)NC(C)(C)C)N(Cc2cccs2)C(=O)c2ccc3c(c2)OCCO3)cc1 (configuration not stated) 9.72%

Reference: PubChem BioAssay AID493194 (Broad Institute, 2011)
